Molecules are shown by their SMILES. Measured potencies and affinities stand elsewhere. The source made the active and inactive calls.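 The calls were made as follows: active = signal-lowering compounds whose fitted half-maximal concentration is at or below twice the top tested dose in every run; inconclusive = runs disagree, flat 30 to 70% inhibition, or poor curve fit; inactive = the rest.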

The target in this experiment is Protein S100-A4 (Homo sapiens) (UniProt P26447). Nature of the experiment: S100A4-myosin IIA binding inhibitor potency, dose response, biochemical, fluorescence polarization, cherry-picked hits (AID 687001). The following applies: FP, S100A4/TAMRA-myosin IIA peptide binding; series mostly up to 11 µM. A general note: In fluorescence polarisation assays a small probe gives low polarisation when free and higher when bound to something large.
Chain of Protein S100-A4 (Homo sapiens) (P26447 whole entry, looked up): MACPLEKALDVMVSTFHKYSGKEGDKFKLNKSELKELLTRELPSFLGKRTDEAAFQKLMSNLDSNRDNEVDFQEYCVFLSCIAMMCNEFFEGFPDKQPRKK
As for `Cc1cc2cc(CNC(=O)c3ccc(S(=O)(=O)N4CCCC4)cc3)ccc2n1C`, the call was inactive.
Consider `COC(=O)c1ccc2c(=O)n(CCN3CCOCC3)c(SCC(=O)Nc3ccccc3Cl)nc2c1`, for which the outcome was inactive.
Consider `COc1cc2cc(-c3ccc(O)cc3O)nc(C)c2cc1OC`, for which the molecule was classed as inactive.
For `Cc1noc(C)c1NC(=O)N(C)C[C@H]1Oc2c(NC(=O)CCCCCC(=O)Nc3ccccc3N)cccc2C(=O)N([C@@H](C)CO)C[C@H]1C` the value was “inactive”.
For `Cc1ccccc1OCC(=O)Nc1ccc(S(=O)(=O)N2CCCC2)cc1`, the outcome was inactive.
To `COc1ccc(OC)c(S(=O)(=O)NCC(c2ccco2)N2CCc3ccccc32)c1` (centres undefined) belongs “inactive”; to `CC(=O)c1c(C)[nH]c(C(=O)OCc2csc(CC(=O)Nc3ccccc3C)n2)c1C`, “inactive”.
To `CCN(CC)C(=O)Cn1ccc(NC(C)=O)nc1=O` belongs “inactive”; to `CCC1CN(C(=O)N2CCC(C(=O)NCCc3ccc(OC)c(OC)c3)CC2)c2ccccc2O1` (centres undefined), “inactive”; to `Cc1nn(-c2ccccc2)c(N)c1N=O`, “inactive”.
With `COc1cccc(CN2CC(C(=O)NCC3CCOCC3)CCC2=O)c1` (centres undefined), the call was inactive.
To `CCOC(=O)[C@]12CCCC=C1N(Cc1ccc3c(c1)OCO3)C(=O)[C@H](CC(=O)NCC1CCCCC1)C2` belongs “inactive”.
As for `Cc1cccc(C)c1NC(=O)C1(C)CCC(=O)N1CCOc1ccccc1` (centres undefined), the molecule was called inactive.
With `C[C@@H]1CCCCO[C@@H](CN(C)CC2CCCCC2)[C@@H](C)CN([C@H](C)CO)C(=O)c2cc(NS(=O)(=O)c3cn(C)cn3)ccc2O1`, the result was inactive.
For the molecule `CCc1ccc(C(=O)COC(=O)c2ccco2)cc1`, the result was inactive.
Regarding `CC(C)C#Cc1ccc2c(c1)O[C@@H](CN(C)C(=O)NC(C)C)[C@H](C)CN([C@H](C)CO)S2(=O)=O`, the outcome was inactive.
Turning to `CCCCCC(=O)Nc1cc(S(=O)(=O)N2CCOCC2)ccc1N1CCCCC1`, the outcome was inactive.
For `COc1ccccc1Nc1cc(C)nc(Nc2ccccc2OC)n1`, the result was inactive.
Consider `O=C(Nc1cc(Cl)ccc1O)C1CC(c2c(F)cccc2Cl)=NO1` (centres undefined), for which the call was inactive.
Turning to `CC(C)=CC(=O)O[C@@H]1Cc2cc3ccc(=O)oc3cc2OC1(C)C`, the outcome was inactive.
Take `COc1ccc(CN2CC3(CN(C(=O)c4ccccc4)C3)c3c([nH]c4cc(OC)ccc34)[C@H]2CO)cc1`: the result was inactive.
On to `O=C(C[C@H]1CC[C@H](NS(=O)(=O)c2cccc(F)c2)[C@@H](CO)O1)NCc1ccc2c(c1)OCO2`, for which the molecule was called inactive.
To `CCC(=O)N1C[C@H](C)[C@@H](OC)CN(C)C(=O)c2ccc(NC(=O)Nc3ccccc3)cc2OC[C@H]1C` belongs “inactive”.
To `COc1ccc(C(=O)CC(=O)C(=O)Nc2c(C)cccc2C)cc1` belongs “inactive”; to `C[C@@H]1CN([C@H](C)CO)C(=O)c2cccc(NC(=O)c3ccncc3)c2O[C@@H]1CN(C)C`, “inactive”.
`CC1CCN(c2nc3c(c(=O)[nH]c(=O)n3C)n2CC(C)CSc2nnnn2-c2ccccc2)CC1` (centres undefined): the outcome was inactive.
As to `CN1CCN(S(=O)(=O)c2cccc(C(=O)NC3CCCC3)c2)CC1`, the molecule was called inactive.
To `COc1ccc(-c2ccc3c(c2)O[C@H](CN(C)Cc2cccnc2)[C@@H](C)CN([C@H](C)CO)S3(=O)=O)cc1` belongs “inactive”; to `C[C@@H]1CN([C@@H](C)CO)C(=O)c2cc(NC(=O)CCC(F)(F)F)ccc2O[C@@H]1CN(C)C(=O)Nc1ccc(F)cc1`, “inactive”; to `Cc1c(C(=O)NCc2cccc([N+](=O)[O-])c2)sc(=O)n1Cc1cccc(F)c1`, “inactive”.
To `CCc1ccc(C(=O)NNC(=O)c2c(CC)noc2C)cc1` belongs “inactive”; to `CO[C@H]1CN(C)C(=O)c2cc(NC(=O)Nc3ccc(C(F)(F)F)cc3)ccc2OC[C@H](C)NC[C@H]1C`, “inactive”; to `CCOc1ccc(N2CC(C(=O)NNC(=O)c3ccc(Br)cc3)CC2=O)cc1` (centres undefined), “inactive”.
To `Cn1cccc1C(=O)NNC(=O)c1ccccc1Br` belongs “inactive”.
Regarding `CC(C)CC#Cc1ccc([C@@H]2[C@H](CO)N3C(=O)CN(C(=O)c4ccccn4)C[C@@H]23)cc1`, the molecule was called inactive.
To `CC(OC(=O)CSCC(=O)Nc1ccc(Cl)cc1)C(=O)N(C)Cc1ccccc1` (centres undefined) belongs “inactive”; to `O=C(CCCN1C(=O)C2CC=CCC2C1=O)Nc1ccccc1F` (centres undefined), “inactive”; to `CCOC(=O)C1=C(C)N(C)C(=O)NC1c1cccc2ccccc12` (centres undefined), “inactive”.
Regarding `C[C@H](CO)N1C[C@H](C)[C@@H](CN(C)Cc2ccc(Cl)c(Cl)c2)Oc2c(NS(=O)(=O)c3cccs3)cccc2C1=O`, the molecule was classed as inactive.

These data come from PubChem BioAssay AID687001 (Broad Institute, 2013).
